From PubChem BioAssay AID2283186 (EPA ToxCast)
Active and inactive are the calls of the source. Rule for the calls: active = hit-call score of the fitted dose curve at least 0.9, where 1 is the maximum; inactive = score below 0.9.

These compounds were tested against human p21 Activated Kinase 2 (PAK2), PAK2 (gene 5062) (UniProt Q13177) (assay: NVS_ENZ_hPAK2: NovaScreen (NVS) Enzymatic Assay for human p21 Activated Kinase 2 (PAK2)).
Procedure: NVS_ENZ_hPAK2 is a biochemical, single-readout assay that uses extracted gene-proteins in a cell-free assay. Measurements were taken 1 hour after chemical dosing in a 384-well plate.NVS_ENZ_hPAK2 is one of one assay component(s) measured or calculated from the NVS_ENZ_hPAK2 assay. It is designed to make measurements of enzyme activity, a form of enzyme reporter, as detected with fluorescence intensity signals by Fluorescence and electrophoretic mobility shift technology.Data from the assay component NVS_ENZ_hPAK2 was analyzed into 1 assay endpoint. This assay endpoint, NVS_ENZ_hPAK2, was analyzed in the positive analysis fitting direction relative to DMSO as the negative control and baseline of activity. Using a type of enzyme reporter, loss-of-signal activity can be used to understand changes in the enzymatic activity as they relate to the gene PAK2. Furthermore, this assay endpoint can be referred to as a primary readout, because this assay has produced multiple assay endpoints where this one serves a enzymatic activity function. To generalize the intended target to other relatable targets, this assay endpoint is annotated to the kinase intended target family, where the subfamily is serine/threonine kinase. […]

Chain of human p21 Activated Kinase 2 (PAK2), PAK2 (gene 5062) (Q13177 whole entry, looked up): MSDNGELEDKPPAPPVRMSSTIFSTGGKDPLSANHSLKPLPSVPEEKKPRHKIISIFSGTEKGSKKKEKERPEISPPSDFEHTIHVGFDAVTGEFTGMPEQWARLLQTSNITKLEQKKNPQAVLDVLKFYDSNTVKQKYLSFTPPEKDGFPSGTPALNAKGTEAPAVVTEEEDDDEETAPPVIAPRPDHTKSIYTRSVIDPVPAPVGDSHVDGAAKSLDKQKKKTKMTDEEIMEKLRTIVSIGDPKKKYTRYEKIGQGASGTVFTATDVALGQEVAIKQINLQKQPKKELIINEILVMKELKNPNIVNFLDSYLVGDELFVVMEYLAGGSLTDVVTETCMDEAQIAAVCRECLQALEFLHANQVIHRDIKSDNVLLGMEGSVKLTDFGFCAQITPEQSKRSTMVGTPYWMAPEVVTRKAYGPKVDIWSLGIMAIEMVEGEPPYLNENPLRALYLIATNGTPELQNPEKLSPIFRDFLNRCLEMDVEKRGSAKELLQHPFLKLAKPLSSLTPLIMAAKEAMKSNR

For `CC(C)(c1ccc(O)cc1)c1ccc(O)cc1`, which outcome is on record?
The outcome was “inactive”.

`COCCO` was tested. Which outcome did it give?
Its outcome is “inactive”.
